# Sampled rows, rich in hits. Any-hit rate of the full collection: about 2%.
# UHRF1 MBD2 ctr: human UHRF1 methylated DNA binding inhibitors | hit rate 0.75% among 370,000 | inhibition, % at 4.4 µM | UHRF1 binding to methylated oligo, TR-FRET | AID 687016 | Q96T88; in the data active = inhibition above about 21%;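 note: UHRF1 SRA domain binding a hemimethylated CpG hairpin DNA probe; 0% = median of test compound wells and 100% = reference inhibitor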
# Target sequence (Q96T88 whole entry, looked up, the tested form may be a part): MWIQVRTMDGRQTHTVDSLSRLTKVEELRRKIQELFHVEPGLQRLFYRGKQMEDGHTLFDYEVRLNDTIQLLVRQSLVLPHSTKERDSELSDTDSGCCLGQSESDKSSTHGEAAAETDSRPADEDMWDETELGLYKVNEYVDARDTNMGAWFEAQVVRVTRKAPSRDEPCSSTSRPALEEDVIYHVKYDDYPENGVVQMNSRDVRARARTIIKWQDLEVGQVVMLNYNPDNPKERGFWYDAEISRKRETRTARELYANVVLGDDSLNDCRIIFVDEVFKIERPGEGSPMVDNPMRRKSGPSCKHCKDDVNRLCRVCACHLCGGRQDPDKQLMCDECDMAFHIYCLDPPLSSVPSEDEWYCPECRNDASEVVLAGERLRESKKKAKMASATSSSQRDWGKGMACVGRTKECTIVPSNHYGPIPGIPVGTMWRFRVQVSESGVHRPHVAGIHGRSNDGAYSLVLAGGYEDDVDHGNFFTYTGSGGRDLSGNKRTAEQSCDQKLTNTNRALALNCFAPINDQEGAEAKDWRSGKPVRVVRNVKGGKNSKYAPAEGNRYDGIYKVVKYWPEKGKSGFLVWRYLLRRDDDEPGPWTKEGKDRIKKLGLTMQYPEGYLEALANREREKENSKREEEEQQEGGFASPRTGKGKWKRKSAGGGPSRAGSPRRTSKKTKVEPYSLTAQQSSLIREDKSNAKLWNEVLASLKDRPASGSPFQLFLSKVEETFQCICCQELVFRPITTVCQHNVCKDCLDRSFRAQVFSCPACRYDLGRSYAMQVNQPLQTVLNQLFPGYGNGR
# Rin1 Abl inh: blocks binding of human Rin1 to Abl; P00519+Q13671; TR-FRET Rin1/Abl binding, biochemical; inhibition, % at 7.35 µM; hit rate 0.4% among 360,000; in the data active = inhibition above about 5%, passing the limit was not always enough
# LEDGF integ inh: blocks HIV-1 LEDGF/p75-dependent DNA integration | inhibition, % at 3.7 µM | TR-FRET IN-LEDGF/p75 DNA integration, Eu/Cy5 | hit rate 0.64% among 370,000 | AID 743269;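 active = inhibition above the screen-wide mean plus 3 SD, cut at about 13% in these data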;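 note: signal is the Cy5 over europium emission ratio at 671 and 618 nm; 0% = plate median of compound wells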
# TCR CD3 inh: inhibitors of human TCR-CD3 interaction; TAMRA-labeled TCR probe fluorescence, biochemical; AID 651800; hit rate 0.37% among 360,000; inhibition, % at 9.4 µM; in the data active = inhibition above about 19%;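 note: recombinant mutant TCR 2C K166C tagged with TAMRA read by polarization; 0% = receptor in buffer alone and 100% = receptor with positive control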
# MBD2 DNA inh: inhibitors of human MBD2 binding to methylated oligonucleotide | Q9UBB5 | TR-FRET | inhibition, % at 4.4 µM | hit rate 0.31% among 370,000 | AID 686964; in the data active = inhibition above about 13%
# An asterisk follows results filed as active; nt = no result given.
SMILES,UHRF1 MBD2 ctr,Rin1 Abl inh,LEDGF integ inh,TCR CD3 inh,MBD2 DNA inh
Cc1cccc(N2C(=O)CS/C2=N\NC(=O)c2cccnc2)c1C,4,1,7,8,0
COc1ccc(-c2nnc(SCC(=O)N(C)C3CCS(=O)(=O)C3)n2N)cc1OC (stereo not drawn),42*,2,-2,-16,6
CN1CCN(c2ccc(S(=O)(=O)N3CCOCC3)cc2NC(=O)COc2ccc(C#N)cc2)CC1,-1,-2,1,-5,2
Cc1onc(-c2ccccc2Cl)c1C(=O)Nc1ccccc1,1,1,0,-6,0
Cc1cc2c(cc3c(=O)n(CC(=O)NCCCN4CC(C)CC(C)C4)ncn32)s1 (stereo not drawn),-4,-3,3,4,-3
CCNC(=O)Nc1ccc2c(c1)C(=O)N(C)[C@H]1CC[C@H](CC(=O)N[C@H](C)c3ccccc3)O[C@@H]1CO2,7,nt,3,nt,10
CCOC(=O)C1(C)CCN1C(=O)c1ccc(F)c(Cl)c1 (stereo not drawn),3,-1,0,-7,-2
CN1CCN(c2ccc(S(=O)(=O)N3CCOCC3)cc2NC(=O)CC(C)(C)C)CC1,61*,2,0,7,1
O=C(Nc1cccc(Cl)c1)Nc1cc(S(=O)(=O)N2CCCCC2)ccc1Cl,0,0,1,85*,-2
Cc1ccc(C(C(=O)NC2CCCCC2)N(CCCN2CCOCC2)C(=O)c2snc(C(N)=O)c2N)cc1 (stereo not drawn),-1,5,0,3,-2
CCCN(C(=O)CSc1nnnn1C)C1CCS(=O)(=O)C1 (stereo not drawn),22*,-1,3,9,3
O=C(CSc1nnc(-c2cccnc2)o1)N1CCCCC1,0,-1,-7,1,2
COC(=O)c1nn(-c2ccccc2)c(=O)cc1O,-1,-1,-1,4,2
CN(C)c1ccc(C=c2c3cc(O)ccc3n3c2cc(-c2ccccc2)[n+]3C)cc1,31*,-12,8,-29,7
Cc1cc2nc3ccc(=[N+](C)C)cc-3sc2cc1N,nt,-42,nt,nt,nt
CNC(=O)CSc1nnc(-c2ccccc2)n1C,31*,-2,1,7,-3
O=C(O)c1ccccc1CC(CCc1ccccc1)C(=O)O (stereo not drawn),21*,2,5,-5,11
CC1CC(C)CN(C(=O)COC(=O)c2ccc(S(=O)(=O)N(C)c3ccccc3)cc2)C1 (stereo not drawn),21*,4,7,-8,2
CCCCN(C)CCNC(=O)c1nn(-c2ccc(OC)cc2)c(=O)c2c1c1ccccc1n2C,2,-2,2,-9,3
CCOC(=O)C1=C(C)N(c2ccc(OC)cc2)C(=O)/C1=C\c1cccs1,25*,3,2,-1,8
COc1ccccc1Nc1ccc(C(=O)NC2CCCCC2)cn1,27*,0,-2,5,-2
COc1cccc(N2CC(=O)Nc3c(oc4nc(-c5ccccc5)cc(C)c34)C2=O)c1,45*,-2,-5,5,-2
COc1ccccc1OCc1ccc(C(=O)N(C)c2ccccc2)o1,25*,2,2,2,4
Cc1cccc(-c2nc(CS(=O)CC(=O)NCCc3ccc(Cl)cc3)c(C)o2)c1 (stereo not drawn),0,2,-4,0,2
O=[N+]([O-])c1cc(CN2CCCC2)c2cccnc2c1O,nt,52*,nt,nt,nt
CC(OC(=O)c1ccc(NC(=O)CC#N)cc1)C(=O)Nc1ccc2c(c1)OCCO2 (stereo not drawn),2,0,5,2,-3
OC12CC3C[C@H](C1)C(N1CCOCC1)[C@@H](C3)C2 (stereo partly drawn),52*,-2,-4,3,2
O=C(C1CCN(c2cncnc2)CC1)N1CCCC1,-1,nt,-2,nt,2
COc1ccc(Cl)cc1-c1noc([C@@H]2O[C@H](CO)[C@@H](O)[C@H]2O)n1,-1,1,1,8,-3

# Compound activity as filed in PubChem BioAssay.
